In all, about 16,000 sequences were measured (“rpm ratio (pull-down/input)”: median about 0.5, highest 2% from about 5.5 on). The full list was thinned out, with the highest values kept by preference.

For the assay, the target named is T1, MBP-FoxP3dN (Mus musculus, UniProt Q99JB6 188-423).
T1 sequence: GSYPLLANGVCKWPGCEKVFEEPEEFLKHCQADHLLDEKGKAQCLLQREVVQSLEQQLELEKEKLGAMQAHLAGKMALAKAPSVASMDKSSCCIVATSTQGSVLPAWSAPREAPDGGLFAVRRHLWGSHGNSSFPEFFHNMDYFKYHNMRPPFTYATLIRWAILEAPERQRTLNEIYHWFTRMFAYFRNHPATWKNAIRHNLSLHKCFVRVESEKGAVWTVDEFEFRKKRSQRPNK
Nature of the assay: PD-seq (MBP pull-down with sequencing); 20 mM Tris-HCl pH 7.5, 100 mM NaCl, 1.5 mM MgCl2, 0.4 uM protein, 0.1 uM dsDNA library, 30 min, room temperature, amylose pull-down; high values mean tight binding. Particulars: protein: recombinant; tags: His6-MBP; chain copies: 2; dsDNA, one strand shown. In outline:
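A degenerate double-stranded DNA library, filled in with Klenow, was added at 0.1 µM to 0.4 µM His6-MBP-tagged mouse FoxP3 or FoxP1 fragment lacking the N-terminus, expressed in E. coli. Incubation lasted 30 min at room temperature in Tris pH 7.5 buffer with NaCl and MgCl2, after which complexes were collected on amylose resin, washed three times, digested with proteinase K to free the DNA, barcoded by PCR and sequenced by Illumina. Binding is the pooled-replicate reads-per-million enrichment of pull-down over input.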
With “GATGATTGTTCTCCCAGCTGATGAATTATGAGAGTCGAGTAAACAAATTTTCCTAATCTTTCTGTTCAAGCGCCATCTAC”, the binding signal is 0.397 RPM ratio (pull-down/input).
Turning to “GATGATTGTTCTCCCAGCTGATGAATTCAGGACCTCGAGTAAACAAATTTTCCTAATCTTTCTGTTCAAGCGCCATCTAC”, the binding signal was 0.26 RPM ratio (pull-down/input).
On to “GATGATTGTTCTCCCAGCTGATGAATTCGCAATTTCGAGTAAACAAATTTTCCTAATCTTTCTGTTCAAGCGCCATCTAC”, for which the binding signal is 1.92 RPM ratio (pull-down/input).
Then “GATGATTGTTCTCCCAGCTGATGAATTGGTGCATTCGAGTAAACAAATTTTCCTAATCTTTCTGTTCAAGCGCCATCTAC”, with 6.97 RPM ratio (pull-down/input); and “GATGATTGTTCTCCCAGCTGATGAATTCCGCATGTCGAGTAAACAAATTTTCCTAATCTTTCTGTTCAAGCGCCATCTAC”, with 5.82 RPM ratio (pull-down/input); and “GATGATTGTTCTCCCAGCTGATGAATTGTTTTGCTCGAGTAAACAAATTTTCCTAATCTTTCTGTTCAAGCGCCATCTAC”, with 3.65 RPM ratio (pull-down/input).
Regarding “GATGATTGTTCTCCCAGCTGATGAATTGGCGGTATCGAGTAAACAAATTTTCCTAATCTTTCTGTTCAAGCGCCATCTAC”, the binding signal is 0.566 RPM ratio (pull-down/input).
In the case of “GATGATTGTTCTCCCAGCTGATGAATTATCCCACTCGAGTAAACAAATTTTCCTAATCTTTCTGTTCAAGCGCCATCTAC”, the binding signal is 0.322 RPM ratio (pull-down/input).
Then “GATGATTGTTCTCCCAGCTGATGAATTATGCCTATCGAGTAAACAAATTTTCCTAATCTTTCTGTTCAAGCGCCATCTAC”, with 2.91 RPM ratio (pull-down/input); and “GATGATTGTTCTCCCAGCTGATGAATTTGAGTTATCGAGTAAACAAATTTTCCTAATCTTTCTGTTCAAGCGCCATCTAC”, with 0.953 RPM ratio (pull-down/input).
Take “GATGATTGTTCTCCCAGCTGATGAATTTGGTTGGTCGAGTAAACAAATTTTCCTAATCTTTCTGTTCAAGCGCCATCTAC”: the binding signal is 2.96 RPM ratio (pull-down/input).
For the sequence “GATGATTGTTCTCCCAGCTGATGAATTGACTCTCTCGAGTAAACAAATTTTCCTAATCTTTCTGTTCAAGCGCCATCTAC”, the binding signal is 0.425 RPM ratio (pull-down/input).
For the sequence “GATGATTGTTCTCCCAGCTGATGAATTATTATTATCGAGTAAACAAATTTTCCTAATCTTTCTGTTCAAGCGCCATCTAC”, the binding signal is 1.99 RPM ratio (pull-down/input).
Then “GATGATTGTTCTCCCAGCTGATGAATTTGTATATTCGAGTAAACAAATTTTCCTAATCTTTCTGTTCAAGCGCCATCTAC”, with 6.34 RPM ratio (pull-down/input); and “GATGATTGTTCTCCCAGCTGATGAATTGTCTTGCTCGAGTAAACAAATTTTCCTAATCTTTCTGTTCAAGCGCCATCTAC”, with 0.461 RPM ratio (pull-down/input).
In the case of “GATGATTGTTCTCCCAGCTGATGAATTATACCCATCGAGTAAACAAATTTTCCTAATCTTTCTGTTCAAGCGCCATCTAC”, the binding signal was 0.433 RPM ratio (pull-down/input).
Then “GATGATTGTTCTCCCAGCTGATGAATTCTTAAGTTCGAGTAAACAAATTTTCCTAATCTTTCTGTTCAAGCGCCATCTAC”, with 0.237 RPM ratio (pull-down/input); and “GATGATTGTTCTCCCAGCTGATGAATTGTGATGATCGAGTAAACAAATTTTCCTAATCTTTCTGTTCAAGCGCCATCTAC”, with 2.48 RPM ratio (pull-down/input).
Take “GATGATTGTTCTCCCAGCTGATGAATTAGTGAATTCGAGTAAACAAATTTTCCTAATCTTTCTGTTCAAGCGCCATCTAC”: the binding signal is 0.976 RPM ratio (pull-down/input).
As for “GATGATTGTTCTCCCAGCTGATGAATTTCGCATCTCGAGTAAACAAATTTTCCTAATCTTTCTGTTCAAGCGCCATCTAC”, the binding signal is 6.74 RPM ratio (pull-down/input).
For the sequence “GATGATTGTTCTCCCAGCTGATGAATTATGCTGTTCGAGTAAACAAATTTTCCTAATCTTTCTGTTCAAGCGCCATCTAC”, the binding signal was 3.42 RPM ratio (pull-down/input).
On to “GATGATTGTTCTCCCAGCTGATGAATTGATGTGTTCGAGTAAACAAATTTTCCTAATCTTTCTGTTCAAGCGCCATCTAC”, for which the binding signal is 1.66 RPM ratio (pull-down/input).
For the sequence “GATGATTGTTCTCCCAGCTGATGAATTGTGTATCTCGAGTAAACAAATTTTCCTAATCTTTCTGTTCAAGCGCCATCTAC”, the binding signal is 6.36 RPM ratio (pull-down/input).
Then “GATGATTGTTCTCCCAGCTGATGAATTTAGTGGGTCGAGTAAACAAATTTTCCTAATCTTTCTGTTCAAGCGCCATCTAC”, with 1.06 RPM ratio (pull-down/input).
Turning to “GATGATTGTTCTCCCAGCTGATGAATTTGTTTATTCGAGTAAACAAATTTTCCTAATCTTTCTGTTCAAGCGCCATCTAC”, the binding signal is 7.73 RPM ratio (pull-down/input).
Take “GATGATTGTTCTCCCAGCTGATGAATTATGATGGTCGAGTAAACAAATTTTCCTAATCTTTCTGTTCAAGCGCCATCTAC”: the binding signal was 1.33 RPM ratio (pull-down/input).
As to “GATGATTGTTCTCCCAGCTGATGAATTCGTCAGGTCGAGTAAACAAATTTTCCTAATCTTTCTGTTCAAGCGCCATCTAC”, the binding signal was 0.551 RPM ratio (pull-down/input).
Take “GATGATTGTTCTCCCAGCTGATGAATTGCGCCTCTCGAGTAAACAAATTTTCCTAATCTTTCTGTTCAAGCGCCATCTAC”: the binding signal was 7.17 RPM ratio (pull-down/input).
Then “GATGATTGTTCTCCCAGCTGATGAATTTCTGTTGTCGAGTAAACAAATTTTCCTAATCTTTCTGTTCAAGCGCCATCTAC”, with 1.28 RPM ratio (pull-down/input).
As for “GATGATTGTTCTCCCAGCTGATGAATTTAGCGCCTCGAGTAAACAAATTTTCCTAATCTTTCTGTTCAAGCGCCATCTAC”, the binding signal was 1.56 RPM ratio (pull-down/input).
As for “GATGATTGTTCTCCCAGCTGATGAATTGTTTGCATCGAGTAAACAAATTTTCCTAATCTTTCTGTTCAAGCGCCATCTAC”, the binding signal was 6.03 RPM ratio (pull-down/input).
On to “GATGATTGTTCTCCCAGCTGATGAATTCGCCAACTCGAGTAAACAAATTTTCCTAATCTTTCTGTTCAAGCGCCATCTAC”, for which the binding signal is 0.292 RPM ratio (pull-down/input).

For the origin of these results see article PMC12820563, “FoxP3 forms a head-to-head dimer in vivo and stabilizes its multimerization on adjacent microsatellites”.
